Assay results published in PubChem BioAssay (NCATS).
Inconclusive results are not listed. The source made the active and inactive calls. Calls come from the whole dose curve.

What was measured:
[1] = Primary qHTS for Huh7 cytotoxicity: counterscreen for inhibitors of MERS-S pseudotyped particle cell entry (AID 1479147); settings: outcome: dose series up to 57.1 µM unless noted
[2] = Primary qHTS for inhibitors of MERS-S pseudo-typed particle cell entry (AID 1479149); settings: outcome: dose series up to 57.1 µM unless noted; note: nearly all actives have a fitted effect of over 60% in size
[3] = Primary qHTS for Vero E6 cytotoxicity: counterscreen for inhibitors of SARS-S pseudo-typed particle cell entry (AID 1479150)

Measured: Potency

O=c1[nH]cc(N(CCCl)CCCl)c(=O)[nH]1
inactive: [1] inactive [at 114 µM] | [2] inactive [at 114 µM] | [3]

O=[N+]([O-])c1cc(I)c(O)c(I)c1
inactive: all assays above

O=C(O)C(Cl)(Cl)Cl
inactive: all assays above

Oc1ccc2c3c1O[C@H]1[C@@H](O)CC[C@@]4(O)[C@@H](C2)N(CC2CCC2)CC[C@]314
inactive: all assays above

C[C@]12CC[C@H](OS(=O)(=O)O)CC1=CC[C@@H]1[C@@H]2CC[C@]2(C)C(=O)CC[C@@H]12
inactive: all assays above

O=C(NCNC(=O)NC1C(=O)NC(=O)N1CO)NC1C(=O)NC(=O)N1CO (centres undefined)
inactive: all assays above

Cc1ccccc1-n1c(CF)nc2ccc(N)cc2c1=O
inactive: all assays above

O=[N+]([O-])c1ccccc1
inactive: all assays above

C[C@]12CCC(=O)C=C1C=C[C@@H]1[C@@H]2CC[C@@]2(C)[C@H]1CC[C@@]2(O)CCC(=O)O
inactive: all assays above

FC(F)OC(F)(F)C(F)Cl (centres undefined)
inactive: all assays above

O=P(O)(O)C(Cl)(Cl)P(=O)(O)O
inactive: [1] inactive [at 5.34 µM] | [2] inactive [at 5.34 µM] | [3] inactive [at 5.34 µM]

CC(C)CCC(=O)O[C@H]1CC[C@H]2[C@@H]3CCC4=CC(=O)CC[C@]4(C)[C@H]3CC[C@]12C
inactive: all assays above

CCNC1(c2cccs2)CCCCC1=O (centres undefined)
inactive: all assays above
